In PMC4336329 (PLoS ONE, 2015):
Screen size: about 310,000 compounds; about 14,000 (4.5%) showed an effect of 50% or more. Effects have a minus sign here. This excerpt belongs to a sample that is enriched for strong results.

Each molecule was assayed against human ether-à-go-go-related gene (hERG) potassium channel (human, UniProt Q12809) (assay: primary screen, population patch clamp on CHO cells stably expressing hERG; higher = less effect of the substance).
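Also: peak tail current of the secondary pulse compared with the same well before compound.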

human ether-à-go-go-related gene (hERG) potassium channel, sequence (Q12809 whole entry, looked up): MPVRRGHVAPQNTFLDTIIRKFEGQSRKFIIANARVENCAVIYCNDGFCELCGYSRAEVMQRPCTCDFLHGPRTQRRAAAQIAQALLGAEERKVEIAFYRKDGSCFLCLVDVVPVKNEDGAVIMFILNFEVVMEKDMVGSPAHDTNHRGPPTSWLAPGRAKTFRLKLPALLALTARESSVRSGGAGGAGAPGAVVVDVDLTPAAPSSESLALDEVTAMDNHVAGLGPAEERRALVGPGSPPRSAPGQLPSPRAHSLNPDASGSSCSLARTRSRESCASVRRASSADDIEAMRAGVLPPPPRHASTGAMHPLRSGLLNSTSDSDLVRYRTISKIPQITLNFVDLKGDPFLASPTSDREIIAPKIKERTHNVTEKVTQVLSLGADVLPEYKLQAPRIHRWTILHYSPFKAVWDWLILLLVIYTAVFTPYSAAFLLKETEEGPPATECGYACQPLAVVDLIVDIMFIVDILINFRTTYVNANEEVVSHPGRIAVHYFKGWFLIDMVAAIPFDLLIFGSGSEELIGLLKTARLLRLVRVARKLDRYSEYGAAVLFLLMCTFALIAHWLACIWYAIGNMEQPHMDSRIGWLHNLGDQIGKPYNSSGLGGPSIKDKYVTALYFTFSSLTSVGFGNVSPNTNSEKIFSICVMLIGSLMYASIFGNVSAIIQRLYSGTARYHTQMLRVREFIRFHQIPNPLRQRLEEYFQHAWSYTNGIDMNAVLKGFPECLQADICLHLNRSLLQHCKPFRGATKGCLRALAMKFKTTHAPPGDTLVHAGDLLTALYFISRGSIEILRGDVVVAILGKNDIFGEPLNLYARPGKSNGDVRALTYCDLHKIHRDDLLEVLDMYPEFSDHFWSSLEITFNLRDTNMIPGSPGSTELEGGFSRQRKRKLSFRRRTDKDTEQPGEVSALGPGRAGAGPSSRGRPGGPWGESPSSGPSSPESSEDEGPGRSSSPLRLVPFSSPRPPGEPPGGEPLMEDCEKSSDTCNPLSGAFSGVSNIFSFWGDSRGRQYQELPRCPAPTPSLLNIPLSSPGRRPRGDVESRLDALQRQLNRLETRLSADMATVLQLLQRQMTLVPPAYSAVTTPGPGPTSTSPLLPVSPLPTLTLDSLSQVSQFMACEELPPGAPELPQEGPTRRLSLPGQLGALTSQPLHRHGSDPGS

SMILES | hERG current change (%, negative = inhibition) at 10uM
COCCCN1C(=O)C(=O)/C(=C(/O)c2ccc3c(c2)OCCO3)C1c1ccc(C(=O)OC)cc1 (stereo not drawn) | 1.43%
Cc1cc(NC(=O)Cn2nnc3sc4c(c3c2=O)CCCC4)no1 | 9.97%
O=C(CN1CCN(S(=O)(=O)c2ccc(Cl)cc2)CC1)NC(=O)NC1CCCCC1 | -27.7%
CCn1c(=O)cc(SCC(=O)NCCN2CCN(Cc3ccccc3)CC2)c2ccccc21 | -49.4%
COc1ccc(C(=O)OC2CCCCC2CN(C)C)cc1.Cl (stereo not drawn) | 14.1%
CN(C)S(=O)(=O)N1CCN(CC(=O)Nc2cc(Cl)ccc2Cl)CC1 | -50.8%
O=C(COc1ccccc1-c1ccccc1)N/N=C/c1ccncc1 | -26.2%
Cc1ccc(Cl)cc1NC(=O)CN1CCOCC1 | -0.857%
COC(=O)COc1ccc(C(C2C(=O)CC(C)(C)CC2=O)C2C(=O)CC(C)(C)CC2=O)cc1 | 15.8%
O=C1O/C(=C/c2ccccc2)c2ccccc21 | -3.12%
COCCN(CC1CCCN(C2Cc3ccccc3C2)C1)C(=O)CCC(N)=O (stereo not drawn) | -75.1%
CCOC(=O)N1CCC(N2Cc3cccc(C(=O)NCc4ccc(C)cc4)c3C2=O)CC1 | -42.6%
CCOc1ccccc1-c1cc(C(=O)N/N=C/c2cccnc2)c2ccccc2n1 | -6.35%
COc1ccc(OCC(=O)N2CCC(n3nccc3NC(=O)C3CC3)CC2)cc1 | 1.44%
Cc1cccc(C2=NOC(=O)/C2=C\c2ccccc2F)c1 | 9.48%
CCOC(=O)/C(=C\c1c[nH]c2ccccc12)NC(C)=O | 0.157%
CC1CCCCN1CCCNc1ccc(C(CC(N)=O)NC(=O)Cc2cccc3ccccc23)cc1[N+](=O)[O-] (stereo not drawn) | -14.6%
Cc1ccc(N2CCN(c3ccc(NC(=O)CCC(=O)O)cc3)CC2)cc1 | 19.6%
CCOc1ccc(NC(=O)CN2CCCC2c2cccs2)cc1S(=O)(=O)N1CCCCC1 (stereo not drawn) | -11.8%
Cc1cc(CNC(=O)C2CCC(=O)N(CCc3ccc(Cl)cc3)C2)no1 (stereo not drawn) | -39.7%
Cc1ccc(-c2nn(-c3cccc(F)c3)cc2CN(Cc2nccn2C)C(C)C)o1 | -21.4%
Cc1cc(OCCCN2CCCC2)ccc1Cl | -42.9%
Cc1nnc(N/N=C/C2CC=CCC2)[nH]c1=O (stereo not drawn) | 7.06%
CCOc1ccc2oc(=O)cc(CN3CCN(Cc4ccccc4)CC3)c2c1 | -56.7%

SMILES | hERG current change (%, negative = inhibition) at 10uM
O=C(NNc1ccnc2cc(Cl)ccc12)C1CCCCC1 | 16.1%
CC(C)N1CCN(Cc2nc3ccccc3s2)CC1CCO (stereo not drawn) | -37.6%
COc1ccc(CC2(CO)CCN(S(=O)(=O)c3sccc3C)CC2)cc1 | -20.9%
Cc1ccc(NC(=O)COC(=O)CCC(=O)c2cccs2)cc1 | -6.94%
Cc1ccc(NN2C(=O)C=CC2=O)cc1 | 0.632%
Cc1ccc(S(=O)(=O)N(C)CC(=O)N2CCN(Cc3ccccc3)CC2)cc1 | -24.6%
Cc1ccc(S(=O)(=O)N(CCCO)CC(O)CON=C2c3ccccc3-c3ccccc32)cc1 (stereo not drawn) | 14.4%
CCN1CCCC1CNC(=O)c1cc2ccc(OC)cc2[nH]1 (stereo not drawn) | -12.4%
CCCC(=O)Nc1nnc(SCC(=O)N2C(C)CCCC2C)s1 (stereo not drawn) | -50.1%
CCN(CC(=O)NCc1ccc(F)cc1)CC(=O)Nc1ccccc1-c1ccccc1 | -16%
COc1ccccc1-c1ccc(SCc2cccc(C)c2)nn1 | -26.6%
O=C(CNC(=O)c1cccnc1)N/N=C/c1cccnc1 | 8.4%
C=CCn1c(=O)c(C(=O)NCCN(CC)CC)c(O)c2ccccc21.Cl | -19.2%
COc1ccccc1N1CCN(C(=O)CCNS(=O)(=O)c2ccc(Br)s2)CC1 | -31.3%
COc1ccc(F)c(CN2CCC(n3nccc3NC(=O)CCCc3ccccc3)CC2)c1 | -86.7%
O=C(c1ccc(Cl)c(Cl)c1)c1cc(-c2ccccn2)c(N2CCOCC2)s1 | -29.1%
O=C(NCCN1CCOCC1)c1ccc2c(c1)N(Cc1ccc(F)cc1)C(=O)c1ccccc1S2(=O)=O | 0.647%
O=C(N/N=C/c1ccc(OC(F)F)cc1OC(F)F)c1cccc(S(=O)(=O)N2CCOCC2)c1 | -33.1%
Cc1cccc(CN2CCCC(C(=O)N3CCc4ccccc4C3)C2)c1.O=C(O)C(=O)O (stereo not drawn) | -51.3%
Cl.c1ccc(Nc2nc(NCc3ccco3)c3ccccc3n2)cc1 | -71%
Cc1cc[n+](-c2[nH]c(=O)sc2/C=N/N=C(\[O-])c2ccncc2)cc1 | 5.61%
O=C(CCCn1c(=S)[nH]c2cc3c(cc2c1=O)OCO3)N1CCN(c2ccccc2F)CC1 | 20.6%
CCOc1ccc(C(C(=O)NC2CCCCC2)N(C(=O)Cc2cccs2)c2ccc(-n3cnnn3)c(OC)c2)cc1 (stereo not drawn) | -15.7%
Cc1c(CC(=O)N[C@H](C(=O)O)C(C)C)c(=O)oc2cc3c(cc12)CCC(C)(C)O3 | 23.1%

SMILES | hERG current change (%, negative = inhibition) at 10uM
COc1ccccc1CCNC(=O)C(=O)NCC1OCCN1S(=O)(=O)c1ccc([N+](=O)[O-])cc1 (stereo not drawn) | -46.7%
CCCCOc1ccc(CSC2=NCCN2)cc1[N+](=O)[O-].Cl | -68.7%
COCCn1c(SCC(=O)Nc2sc(C)c(C)c2C#N)nnc1C(C)C | -3.62%
C=CCN1C(=O)NC(=O)/C(=C/c2ccoc2)C1=O | 20.5%
NC(=O)c1ccc(NC(=O)CN2CCN(c3ccccc3)CC2)cc1 | 12.6%
CC(C)c1ccc(N(C(=O)c2csnn2)C(C(=O)NC2CCCC2)c2ccncc2)cc1 (stereo not drawn) | -57.8%
O=C(Cn1ncn2c(cc3ccccc32)c1=O)NCCC1=CCCCC1 | 7.76%
O=C(CSc1nnc(-c2cccs2)n1Cc1ccccc1)NCc1ccc2c(c1)OCO2 | -75.8%
CNC(=O)C1CC(=O)N(Cc2ccc(OC)c(OC)c2)C(=Nc2ccc(OC)cc2)S1 (stereo not drawn) | -6.01%
COc1cc(NC(=O)c2ccnnc2)cc(C(=O)Nc2cccc(C(F)(F)F)c2)c1 | -52.8%
CN(C(=S)NC(=O)C1(C)CC1(Cl)Cl)c1ccccc1 (stereo not drawn) | 16.7%
Cn1c(-c2cccc3ccccc23)n[nH]c1=S | 21.9%
COc1ccc(CN(C)CC(=O)NC(C)c2ccccc2)c(OC)c1 (stereo not drawn) | -13.8%
COc1ccccc1NC(=O)CCS(=O)(=O)c1ccc2c(c1)NC(=O)C(C)S2 (stereo not drawn) | -4.76%
Cc1cccc(C(=O)NC2CCN(S(=O)(=O)c3ccccc3)CC2)c1 | 3.41%
CCCn1c(SCCC(=O)O)nc2ccccc21 | 8.62%
O=C(CN(C(=O)c1ccccc1Cl)N1C(=O)CCCC1=O)c1ccc(Cl)cc1 | 7.29%
Cc1cc(=O)oc2cc(OCC(=O)NCCCN3CCCC3=O)ccc12 | 29.5%
Cc1cc(C)c2oc(-c3ccc(C)c(NC(=S)NC(=O)/C=C/c4ccco4)c3)nc2c1 | 11.2%
CCCCNC(=O)c1nn2cc(Br)cnc2c1Br | -62.3%
O=[N+]([O-])c1ccc(OCC(O)CN(C2CCCCC2)C2CCCCC2)cc1 (stereo not drawn) | -75.8%
COc1ccc(CNCC(O)COc2ccc(C)cc2[N+](=O)[O-])cc1 (stereo not drawn) | -71.2%
CCn1cc(CN2CCC(n3nccc3NC(=O)c3ccccc3OC)CC2)cn1 | -71.4%
CCOC(=O)C1(CCCc2ccccc2)CCN(C(=O)Cc2nonc2C)CC1 | -51.3%

SMILES | hERG current change (%, negative = inhibition) at 10uM
CCN1CCCC1CNC(=O)c1cc2cc(F)ccc2[nH]1 (stereo not drawn) | -73.3%
COc1ccc(S(=O)(=O)CC(=O)c2cc3cccc(C)c3oc2=O)cc1 | 5.51%
CCC1C(=O)CC(c2ccccc2)NC1c1ccccc1 (stereo not drawn) | -21.4%
COc1ccc(C(=O)N/N=C/c2ccc(OC)c(CN3CCCc4ccccc43)c2)cc1 | -11.9%
Cc1ccc(NC(=O)Nc2ccccc2)c(Br)c1 | -1.55%
CC(Oc1cccc2c1OC(C)(C)C2)C(=O)O (stereo not drawn) | -5.47%
CCC(CC)NC(=O)C1CCN(S(=O)(=O)c2cccs2)CC1 | 1.92%
COc1ccc(/C=C2\COc3ccccc3C2=O)cc1OC | -17.1%
COCCCNC(=O)C1CCN(c2ccc(N3CCOCC3)nn2)CC1 | 10.1%
O=C(c1ccc(-c2ccccc2)cc1)N1CCN(c2ccccn2)CC1 | -36.4%
CCc1ccc2[nH]c(=O)c(CN(CCCN3CCOCC3)C(=O)Nc3cccc(Cl)c3)cc2c1 | -54.1%
CNCC1(c2ccccc2)CCCC1.Cl | 15.1%
Cc1cc(Cl)ccc1NC(=O)CN1C(=O)CSc2ccc(S(=O)(=O)N3CCOCC3)cc21 | -18.7%
COC(=O)c1c(NC(=O)CSc2nccn2C)sc(C)c1C | -15.8%
Cl.O=C(c1ccc(Cn2ccc([N+](=O)[O-])n2)cc1)N1CCN(Cc2ccccc2)CC1 | -56.1%
COc1ccccc1C1CCN(c2cc(O)ccc2[N+](=O)[O-])CC1 | 4.65%
Nc1ccc(N=Nc2ccccc2O)c(N)c1 | 10.9%
Cc1ccc2c(c1)sc(C)[n+]2CCCS(=O)(=O)[O-] | 29.7%
CCN1CCN(c2ccc(NC(=O)c3cccnc3)cc2Cl)CC1 | -16.8%
COc1cc2c(c(OC)c1OC)-c1ccc(O)c(=O)cc1[C@@H](N)CC2 | -11.8%
CCOc1ccc(C(=O)N2CCCN(C(=O)c3ccc(OCC)cc3)CC2)cc1 | -71.8%
CCC1C(=O)C(CC)C(c2ccccc2)NC1c1ccccc1 (stereo not drawn) | 11.9%
CCOc1ccc(/C(O)=C2/C(=O)C(=O)N(CCN(CC)CC)C2c2ccco2)cc1 (stereo not drawn) | -10%
COc1ccc(-c2[nH]ncc2CN2CCC(c3ccncc3)CC2)cc1F | -62.7%
